Molecules are shown by their SMILES. The panel holds about 79,000 compounds, 15% with a hit somewhere; the sample as a whole holds those more often. A number with no mark means an inactive call. Active and inactive are the calls of the source. Rule as the data show it: active = growth inhibition above about 70%; inactive = the rest.

The source of these data is PubChem BioAssay (NCI).

A short description of experiment [1]: NCI Yeast Anticancer Drug Screen. Data for the rad50 strain (AID 155).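 Also: 0% = growth of vehicle-only cultures of the same strain.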 To be noted: S. cerevisiae rad50 strain growth inhibition, hits give high values. An outline of the steps:
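Yeast carrying a defined DNA repair defect were exposed to test compounds, and growth was compared with vehicle-treated controls to give percent inhibition.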

Experiment [2] is described as follows: NCI Yeast Anticancer Drug Screen. Data for the mec2-1 strain (AID 157). To be noted: S. cerevisiae mec2-1 strain, hits give high values. A digest of the protocol: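 Growth inhibition is read against vehicle-treated controls after compound exposure of the mec2-1 yeast strain, which is defective in DNA damage repair or cell cycle control.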
Experiment [3] can be described thus: NCI Yeast Anticancer Drug Screen. Data for the sgs1 mgt1 strain (AID 161).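 Also: 0% = growth of cultures given vehicle only.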 To be noted: S. cerevisiae sgs1 mgt1 strain, hits give high values. A digest of the protocol: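 Compounds are added to genetically altered yeast, and growth is compared with cultures given vehicle alone to give percent inhibition.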
Experiment [4] can be described thus: NCI Yeast Anticancer Drug Screen. Data for the cln2 rad14 strain (AID 165).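 Also: 0% = growth equal to vehicle treated cultures.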 To be noted: S. cerevisiae cln2 rad14 strain, hits give high values. An outline of the steps: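 Growth inhibition, relative to vehicle-treated controls, is the read-out. The test organism is a yeast strain with defined genetic alterations, cln2 rad14.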
Experiment [5] in a line: NCI Yeast Anticancer Drug Screen. Data for the bub3 strain (AID 167). To be noted: S. cerevisiae bub3 mutant strain, hits give high values. A digest of the protocol: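 Compounds were applied to a genetically altered yeast strain carrying a cell-cycle control defect. Growth inhibition was scored against vehicle-treated controls.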
The nature of experiment [6]: NCI Yeast Anticancer Drug Screen. Data for the mlh1 rad18 strain (AID 175). To be noted: S. cerevisiae mlh1 rad18 strain growth inhibition, hits give high values. A digest of the protocol:
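Cells of a genetically altered yeast strain, deficient in DNA damage repair, were treated with compound. Their growth was then compared with that of vehicle-treated cultures to give inhibition.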

[7] abbreviates: at 5.0 µM (retest, dose inferred, filed as 0.5).
Where [8] appears, read: at 50.0 µM (retest, dose inferred, filed as 5.0).

Regarding `CCOC(=O)c1cc(C)ccc1-c1ccc(C)cc1C(=O)OCC`, the growth inhibition in experiment [1] (setting [7]) was 1%; in experiment [1] (setting [8]) it was 29%; in experiment [1] (at 50.0 µM), 57.6%; in experiment [2] (setting [7]), -10%; in experiment [2] (setting [8]), 8%; in experiment [2] (at 50.0 µM), 67.8%. The growth inhibition in experiment [3] (setting [7]) was 1%; in experiment [3] (setting [8]), 68%; in experiment [3] (at 50.0 µM), 77% (active); in experiment [4] (setting [7]) it was -1%; in experiment [4] (setting [8]), 17%; in experiment [4] (at 50.0 µM), 3.55%. In addition, the growth inhibition in experiment [5] (setting [7]) is 6%; in experiment [5] (setting [8]) it was 46%; in experiment [5] (at 50.0 µM), 86.8% (active); in experiment [6] (setting [7]), 2%; in experiment [6] (setting [8]) it was 28%; in experiment [6] (at 50.0 µM), 75.5% (active).
Turning to `O=Cc1ccc(/C=N\Nc2ccccc2)cc1`, the growth inhibition was 1% in experiment [1] (setting [7]); 12% in experiment [1] (setting [8]); 82.3% (active) in experiment [1] (at 50.0 µM); -5% in experiment [2] (setting [7]); 0% in experiment [2] (setting [8]); 33.2% in experiment [2] (at 50.0 µM). Further, the growth inhibition in experiment [3] (setting [7]) is -3%; in experiment [3] (setting [8]), -4%; in experiment [3] (at 50.0 µM), 41.9%; in experiment [4] (setting [7]), 1%; in experiment [4] (setting [8]) it was 7%; in experiment [4] (at 50.0 µM) it was 34.1%. The growth inhibition in experiment [5] (setting [7]) was -1%; in experiment [5] (setting [8]), 12%; in experiment [5] (at 50.0 µM), -9.55%; in experiment [6] (setting [7]), 4%; in experiment [6] (setting [8]) it was 30%; in experiment [6] (at 50.0 µM), 92.3% (active).
On to `CN(Nc1ccc(Cl)cc1)c1ccc(Cl)cc1`, for which the growth inhibition in experiment [1] (setting [7]) is 1%; in experiment [1] (setting [8]), 95% (active); in experiment [1] (at 50.0 µM), 73.2% (active); in experiment [2] (setting [7]) it was 12%; in experiment [2] (setting [8]) it was 98% (active); in experiment [2] (at 50.0 µM), 64%. Also, the growth inhibition in experiment [3] (setting [7]) was 0%; in experiment [3] (setting [8]) it was 97% (active); in experiment [3] (at 50.0 µM), 79.2% (active); in experiment [4] (setting [7]), 5%; in experiment [4] (setting [8]), 95% (active); in experiment [4] (at 50.0 µM), 53.1%. Moreover, the growth inhibition was 9% in experiment [5] (setting [7]); 97% (active) in experiment [5] (setting [8]); 77% (active) in experiment [5] (at 50.0 µM); -9% in experiment [6] (setting [7]); 96% (active) in experiment [6] (setting [8]); 75.3% (active) in experiment [6] (at 50.0 µM).
Regarding `O=c1nc(NC(c2ccccc2)(c2ccccc2)c2ccccc2)ccn1CCNCCn1ccc(NC(c2ccccc2)(c2ccccc2)c2ccccc2)nc1=O`, the growth inhibition was 82% (active) in experiment [1] (setting [7]); 96% (active) in experiment [1] (setting [8]); 87.6% (active) in experiment [1] (at 50.0 µM); 52% in experiment [2] (setting [7]); 97% (active) in experiment [2] (setting [8]); 89% (active) in experiment [2] (at 50.0 µM). Besides, the growth inhibition in experiment [3] (setting [7]) is 65%; in experiment [3] (setting [8]) it was 98% (active); in experiment [3] (at 50.0 µM) it was 91.5% (active); in experiment [4] (setting [7]), 34%; in experiment [4] (setting [8]), 97% (active); in experiment [4] (at 50.0 µM), 89.2% (active). Moreover, the growth inhibition in experiment [5] (setting [7]) is 74% (active); in experiment [5] (setting [8]), 98% (active); in experiment [5] (at 50.0 µM), 91% (active); in experiment [6] (setting [7]), 90% (active); in experiment [6] (setting [8]), 97% (active); in experiment [6] (at 50.0 µM), 90% (active).
As for `OCCCCCCCCCl`, the growth inhibition in experiment [1] (setting [7]) was 0%; in experiment [1] (setting [8]), 10%; in experiment [1] (at 50.0 µM), 35.5%; in experiment [2] (setting [7]), -6%; in experiment [2] (setting [8]) it was 6%; in experiment [2] (at 50.0 µM), 21.6%. The growth inhibition in experiment [3] (setting [7]) is 1%; in experiment [3] (setting [8]), 9%; in experiment [3] (at 50.0 µM) it was 45.1%; in experiment [4] (setting [7]), 8%; in experiment [4] (setting [8]), 5%; in experiment [4] (at 50.0 µM), 35.9%. Moreover, the growth inhibition is -3% in experiment [5] (setting [7]); 0% in experiment [5] (setting [8]); -24.9% in experiment [5] (at 50.0 µM); -1% in experiment [6] (setting [7]); 9% in experiment [6] (setting [8]); 14.1% in experiment [6] (at 50.0 µM).
Take `c1ccc(Oc2ccc(Nc3c4ccccc4nc4ccccc34)cc2)cc1`: the growth inhibition in experiment [1] (setting [7]) was 85% (active); in experiment [1] (setting [8]) it was 57%; in experiment [1] (at 50.0 µM), 45.9%; in experiment [2] (setting [7]) it was 4%; in experiment [2] (setting [8]), 70% (active); in experiment [2] (at 50.0 µM) it was 30%. For the same compound, the growth inhibition is 17% in experiment [3] (setting [7]); 84% (active) in experiment [3] (setting [8]); 76.2% (active) in experiment [3] (at 50.0 µM); 3% in experiment [4] (setting [7]); 62% in experiment [4] (setting [8]); 31.9% in experiment [4] (at 50.0 µM). Moreover, the growth inhibition in experiment [5] (setting [7]) is -4%; in experiment [5] (setting [8]), 81% (active); in experiment [5] (at 50.0 µM) it was 28.6%; in experiment [6] (setting [7]), 13%; in experiment [6] (setting [8]), 91% (active); in experiment [6] (at 50.0 µM) it was 27.1%.
As to `CCCCCCCCCCCCCCSC(=N)N`, the growth inhibition was 99% (active) in experiment [1] (setting [7]); 95% (active) in experiment [1] (setting [8]); 66.3% in experiment [1] (at 50.0 µM); 65% in experiment [2] (setting [7]); 97% (active) in experiment [2] (setting [8]); 98.5% (active) in experiment [2] (at 50.0 µM). The growth inhibition in experiment [3] (setting [7]) was 100% (active); in experiment [3] (setting [8]), 95% (active); in experiment [3] (at 50.0 µM) it was 45.5%; in experiment [4] (setting [7]), 41%; in experiment [4] (setting [8]), 95% (active); in experiment [4] (at 50.0 µM) it was 54.5%. Besides, the growth inhibition in experiment [5] (setting [7]) was 100% (active); in experiment [5] (setting [8]) it was 96% (active); in experiment [5] (at 50.0 µM), 98.7% (active); in experiment [6] (setting [7]) it was 95% (active); in experiment [6] (setting [8]), 96% (active); in experiment [6] (at 50.0 µM), 97.7% (active).
As for `O=C(Nc1ccc(Br)cc1)Oc1ccccc1C(=O)Nc1ccccc1`, the growth inhibition is 6% in experiment [1] (setting [7]); 95% (active) in experiment [1] (setting [8]); 79.1% (active) in experiment [1] (at 50.0 µM); 1% in experiment [2] (setting [7]); 96% (active) in experiment [2] (setting [8]); 70.3% (active) in experiment [2] (at 50.0 µM). Besides, the growth inhibition is 0% in experiment [3] (setting [7]); 98% (active) in experiment [3] (setting [8]); 91% (active) in experiment [3] (at 50.0 µM); 2% in experiment [4] (setting [7]); 94% (active) in experiment [4] (setting [8]); 54.2% in experiment [4] (at 50.0 µM). Also, the growth inhibition in experiment [5] (setting [7]) was 5%; in experiment [5] (setting [8]), 98% (active); in experiment [5] (at 50.0 µM), 89.9% (active); in experiment [6] (setting [7]), 4%; in experiment [6] (setting [8]), 96% (active); in experiment [6] (at 50.0 µM) it was 97.8% (active).
Take `c1ccc2c(c1)CCc1[nH]c3c(c1-2)-c1ccccc1CC3`: the growth inhibition in experiment [1] (setting [7]) was 24%; in experiment [1] (setting [8]), 94% (active); in experiment [1] (at 50.0 µM), 87.5% (active); in experiment [2] (setting [7]), 16%; in experiment [2] (setting [8]), 96% (active); in experiment [2] (at 50.0 µM), 91.2% (active). The growth inhibition in experiment [3] (setting [7]) was 21%; in experiment [3] (setting [8]), 94% (active); in experiment [3] (at 50.0 µM), 90.4% (active); in experiment [4] (setting [7]), 62%; in experiment [4] (setting [8]) it was 95% (active); in experiment [4] (at 50.0 µM), 88.4% (active). The growth inhibition was 69% in experiment [5] (setting [7]); 94% (active) in experiment [5] (setting [8]); 89.8% (active) in experiment [5] (at 50.0 µM); 31% in experiment [6] (setting [7]); 91% (active) in experiment [6] (setting [8]); 86.3% (active) in experiment [6] (at 50.0 µM).
